Results taken from PubChem BioAssay AID2685 (National Center for Advancing Translational Sciences (NCATS), 2010).
Out of some 320,000 compounds screened, about 2,100 (0.66%) were called active. Inconclusive results (about 53%) are left out. Calls follow the shape of the dose curve; as a rule, active = well fitted inhibition curve with a large enough effect in the signal ratio, with a control signal flat (not every such curve was filed as active); inconclusive = small, poorly fitted or top-dose-only effect, or effect the other way, or a change in a side signal; inactive = flat fitted curve, though single readings scatter; the % refers to the signal ratio. Many of the other results were omitted from the sample, so actives are more common in it than they were.

Experiment: qHTS Assay for Lipid Storage Modulators in Drosophila S3 Cells;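 as to cell number change: cells counted by Cell Tracker Red CMTPX staining in the red channel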; as to lipid storage change, negative = inhibition: % is scaled to controls: 0 for no effect and ±100 for the full control effect
Details: BODIPY lipid droplet fluorescence, 18-24 h, cells fed with added oleic acid; cell number change: measured here: cell count max response; series mostly up to 46.1 µM; lipid storage change, negative = inhibition: at the top concentration
Procedure, shortened: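 Drosophila S3 cells got compounds at several concentrations plus oleic acid (400 uM solution). Laser-scanning cytometry with 488 nm excitation read lipid droplets at 500-530 nm and cells at 575-640 nm. Percent activity was relative to 20 uM Triacsin C.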
Potency is read from the fitted curve at half-maximal effect.

SMILES | lipid storage change, negative = inhibition | cell number change | Potency | outcome
COc1ccc(C(C)(C)C)cc1NC(=O)c1cc(S(=O)(=O)N(C)C)ccc1N1CCCC1 | – | -23.6% | 18.4 µM (active) | –
CC(=O)C1=C(O)C(=O)N(CCN2CCOCC2)C1c1ccccc1 (stereo not given) | – | 1.7% | 20.6 µM (active) | –
Cc1cccc(OCC(=O)N2CCN(C(=O)c3ccc([N+](=O)[O-])cc3)CC2)c1 | 9.63% (inactive) | 2.07% | – | –
COc1cc(NC(=O)c2ccccc2NS(=O)(=O)c2ccc(Cl)s2)cc(OC)c1 | – | -19.8% | 16.4 µM (active) | –
CCOc1ccc(C(=O)Nc2ccccc2-c2ccccc2)cc1Cl | – | -2.51% | – | inactive
CC(=O)Nc1ccc(NC(=O)CSc2ccc([N+](=O)[O-])cn2)cc1 | 8.29% (inactive) | 0.135% | – | –
COc1ccc(CN(CC(=O)NC2CCCC2)C(=O)CCC(=O)Nc2nc(C)cs2)cc1 | – | 2.99% | 4.61 µM (active) | –
NS(=O)(=O)c1ccc(NC(=S)NC(=O)c2cccs2)cc1 | -5.53% (inactive) | -5.36% | – | –
CC(=O)N1CCN(C(=S)c2ccc(Cl)cc2)CC1 | 1.15% (inactive) | -11.3% | – | –
Cc1ccc(N2C(=O)C3C(C2=O)N2CCCN2C3c2ccccc2)cc1C (stereo not given) | -5.4% (inactive) | 7.85% | – | –
O=C(CCCN1C(=O)c2ccccc2C1=O)Nc1ccc(Br)cn1 | -25.9% (inactive) | 16.2% | – | –
CC(Cl)C(=O)Nc1cc(C(F)(F)F)ccc1N1CCOCC1 (stereo not given) | 10% (inactive) | -4.52% | – | –
CC(=O)c1cccc(NC(=O)C2CC(=O)N(Cc3ccccc3)C2)c1 (stereo not given) | – | – | – | inactive
Cc1ccc(NC(=O)CCNS(=O)(=O)c2cccc3nonc23)cc1 | 14.5% (inactive) | 12.6% | – | –
Cc1ccc(-c2nnn(CC(=O)N(Cc3ccco3)C(C(=O)NC(C)(C)C)c3cccs3)n2)o1 (stereo not given) | -15.4% (inactive) | -15.2% | – | –
COc1ccc(CC(=O)Nc2nc(-c3ccc(OC)c(OC)c3)cs2)cc1OC | -0.677% (inactive) | -7.98% | – | –
COc1ccc(CCCC(=O)NC2CCCCC2)cc1 | 18.2% (inactive) | 0.276% | – | –
COC(CNC(=O)CN1CCN(Cc2ccc(F)cc2Cl)C1=O)OC | 14.7% (inactive) | -2.41% | – | –
O=C(NC(=O)c1c(Cl)cccc1Cl)Nc1ccc(Oc2cccnc2)nc1 | 8.04% (inactive) | 1.56% | – | –
Cc1ccc(C)c(N2CCN(C(=O)c3ccccc3Br)CC2)c1 | 20.8% (inactive) | 10.9% | – | –

SMILES | lipid storage change, negative = inhibition | cell number change | Potency | outcome
CCOc1ccc(N(CC(=O)Nc2ccc(C)cc2)S(=O)(=O)c2c(C)[nH]c(=O)[nH]c2=O)cc1 | – | -18.6% | – | inactive
CCOC(=O)N1CCN(C(=O)COc2ccc(S(=O)(=O)NC(C)C)cc2)CC1 | 5.97% (inactive) | -5.69% | – | –
CCCC(=O)CN1C(=O)C2(OCCO2)c2ccccc21 | – | -15.8% | – | inactive
Cn1cc(-c2ccc(Cl)cc2)cc(C#N)c1=O | 4.19% (inactive) | – | – | –
COC(=O)c1c(SCC(=O)Nc2ccc(C)cc2)nc(=O)[nH]c1C | -0.206% (inactive) | 11% | – | –
O=C1C(=O)N(CCN2CCOCC2)C(c2cccnc2)/C1=C(/O)c1ccccc1 (stereo not given) | 16.1% (inactive) | 0.678% | – | –
COc1ccc(/C=N/NC(=O)C(O)(c2ccccc2)c2ccccc2)cc1OC | 22.7% (inactive) | 3.71% | – | –
O=C(CC(=O)Nc1ccccn1)Nc1ccccn1 | 6.74% (inactive) | 4.61% | – | –
O=Cc1c(N2CCN(c3ccccc3)CC2)nc2ccccn2c1=O | 4.25% (inactive) | 2.17% | – | –
CSc1ccc(/C=C/C(=O)c2ccc(NC(C)=O)cc2)cc1 | – | – | – | inactive
O=C(Cn1cc(S(=O)(=O)Cc2ccccc2)c2ccccc21)N1CCOCC1 | 10.8% (inactive) | 6.54% | – | –
CC12CC3(C)CC(C)(C1)CC(C(=O)NC(=S)N1CCCC1)(C2)C3 | 0.446% (inactive) | -0.792% | – | –
COc1ccc(CC(=O)NNC(=O)COc2ccc(Br)cc2C)cc1OC | – | 1.07% | – | inactive
CCn1c(CCNC(=O)c2ccco2)nc2ccccc21 | – | -11.3% | – | inactive
CCCCn1c(=O)[nH]c(=O)c2c1nc(-c1ccc(OC)c(Br)c1)n2CC(C)C | – | 9.66% | 0.326 µM (active) | –
O=C1CC(c2ccco2)CC(O)=C1C=Nc1cc(Cl)cc(Cl)c1 (stereo not given) | – | 13.6% | 25.9 µM (active) | –
C=CCN(C(=O)c1oc2c(Cl)cc(C)cc2c1C)C1CCS(=O)(=O)C1 (stereo not given) | – | 7.31% | 20.6 µM (active) | –
CC1CCCCN1C(=O)/C(=C\c1ccccc1)c1ccccc1 (stereo not given) | -10.3% (inactive) | 7.23% | – | –
Cc1cccc(C(=O)NNc2ncnc3c2cnn3C)c1 | -6.2% (inactive) | 3.73% | – | –
O=[N+]([O-])c1cccc(/C=N/Nc2nc(NCc3ccccc3)nc(N3CCOCC3)n2)c1O | -7.86% (inactive) | 0.539% | – | –

SMILES | lipid storage change, negative = inhibition | cell number change | Potency | outcome
COc1cc(OC)c(OC)cc1CN1CCCC(C(=O)N2CCCCC2)C1 (stereo not given) | 0.198% (inactive) | -0.267% | – | –
CC(C)c1cccc(C2=CC(=O)C[C@H](c3ccc(F)cc3)C2)c1 | 9.98% (inactive) | -1.84% | – | –
O=C(COc1nsnc1N1CCOCC1)N1CCOCC1 | -15% (inactive) | -23.3% | – | –
O=C(CCSc1ccccc1)Nc1ccccc1C(=O)N1CCCC1 | 8.31% (inactive) | -3.09% | – | –
c1ccc2cc(OCc3nc4ccccc4[nH]3)ccc2c1 | -7.47% (inactive) | -24.1% | – | –
COc1ccc2c(c1)C1=NN(/C(C)=C\C(C)=O)C(c3ccccc3)C1CC2 (stereo not given) | -2.18% (inactive) | -20.1% | – | –
CCOc1ccc2ccccc2c1C(=O)Nc1cc(=O)n(C)c(=O)n1C | 1.88% (inactive) | -14% | – | –
CCOC(=O)C1CCCN(C(=O)C2CCN(c3nnc(-n4cccc4)s3)CC2)C1 (stereo not given) | – | -17.4% | 16.4 µM (active) | –
CC(C)c1nnc(NC(=O)c2ccc3ccccc3c2)s1 | -9.44% (inactive) | -0.433% | – | –
CC(=O)c1c(C)[nH]c(C(=O)OCC(=O)N2CC(=O)Nc3ccccc32)c1C | 20.9% (inactive) | 17.6% | – | –
COc1ccc(-c2ccc(CCC(=O)O)n2-c2ccccc2O)cc1 | 2.11% (inactive) | 6.08% | – | –
O=C(O)c1ccc(-n2nnnc2Oc2cccc3cccnc23)cc1 | – | -14.4% | 23.1 µM (active) | –
Cc1ccccc1N1C(=O)C(Oc2ccc(Cl)cc2)C1CNCCCOC(C)C (stereo not given) | – | -13.5% | 23.1 µM (active) | –
O=C1CCN(Cc2ccccc2)CCN1CCO | -5.28% (inactive) | 13.2% | – | –
O=C1c2ccccc2C(=O)C1c1ccccn1 | – | 7% | – | inactive
c1ccc(-c2csc3ncnc(N4CCOCC4)c23)cc1 | – | -6.12% | – | inactive
COc1cc(C(=O)NCCC2=CCCCC2)ccc1OC1CCN(C(C)=O)CC1 | -13.8% (inactive) | 8.8% | – | –
CN(C)c1c2ccccc2nc2c(F)c(F)c(F)c(F)c12 | 0.999% (inactive) | -0.117% | – | –
O=C(NCCN1CCCC1)C1CCN(S(=O)(=O)N2CCC3(CC2)OCCO3)CC1 | – | -14.5% | 29.1 µM (active) | –
